Assay outcomes (PubChem)
HT1080NT lethal: kills 2HG-producing HT-1080-NT fibrosarcoma cells. HT-1080-NT fibrosarcoma viability, CellTiter-Glo ATP luminescence, 48 h. Potency, µM (series often up to 46.1 µM), without a hit: at the top dose activity, negative = less viability, usual class: cytotoxic. actives 1.6% (n = 360,000). AID 686970;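 further: NT is the 2HG producing partner of a matched IDH1 knockdown line; potency means the concentration at half of the fitted maximal effect; 0% = DMSO-treated cells and -100% = media-only wells without cells; nearly all actives have a fitted effect of over 55% in size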
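Luminescent CellTiter-Glo readout after 48 hours of compound exposure at 37 degrees C defined viability of HT-1080-NT cells. Activity was normalized to DMSO wells and cell-free media wells; concentration-response curves were fitted and assigned curve classes.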
HT1080 IDH1KD tx: HT-1080 IDH1 knockdown cell toxicity (counter line); HT-1080 IDH1 knockdown viability, ATP luminescence, 48 h; Potency, µM (top dose mostly 46.1 µM), inactives show top-dose activity, negative = toxicity, actives largely listed as cytotoxic; actives 2% (n = 360,000); AID 686971;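 further: potency means the concentration at half of the fitted maximal effect; 0% = DMSO wells and -100% = cell-free medium wells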
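In this qHTS, HT-1080 cells depleted of IDH1 are exposed for 48 h at 37 °C to compound titrations. Toxicity is scored from CellTiter-Glo luminescence, with DMSO as full viability and medium alone as none.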
TDP1 cell noCPT: qHTS for Inhibitors of human tyrosyl-DNA phosphodiesterase 1 (TDP1): qHTS in cells in absence of CPT; DT40 Tdp1-/- hTDP1 cells, no CPT, ATP luminescence, 48 h; Potency, µM (top dose mostly 46.2 µM), inactives show at the highest dose activity change, negative = growth inhibition, usual class: inhibitors; actives 15% (n = 420,000); AID 686978, 2013; further: potency means the concentration at half of the fitted maximal effect; nearly all actives have a fitted effect of over 55% in size
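Camptothecin absent (DMSO only). Human TDP1-complemented DT40 knockout cells, 400 cells/well, 37 °C for minimum 48 hr; ATP measured via CellTiter-Glo, 30 min dark incubation, luminescence.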
TDP1 cell CPT: DT40-hTDP1 cell growth loss with CPT. chicken DT40 Tdp1-/-;hTDP1 cells + 20 nM CPT, ATP luminescence, 48 h. Potency, µM (highest dose often 46.2 µM), for the others: top-dose activity change, negative = growth inhibition, hits mostly inhibitors. actives 12% (n = 420,000). AID 686979; further: potency means the concentration at half of the fitted maximal effect; nearly all actives have a fitted effect of over 55% in size
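Cell growth measured by CellTiter-Glo luminescence after a minimum 48 h, 37 C compound exposure with 20 nM CPT in Tdp1-knockout DT40 cells stably expressing hTDP1, seeded 400/well; qHTS titration format.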
IL-1B inflam inh: inhibitors of inflammasome signaling (IL-1 beta secretion); THP-1 LPS/ATP IL-1B secretion, AlphaLISA, 16 h; hits give low values; activity change, % at 57.5 µM; actives 4.7% (n = 360,000); AID 743279; in the data active means activity change below about -50%; inconclusive means mostly about -30% to -49%
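Secreted IL-1B measured by AlphaLISA bead assay after 16 h compound exposure of THP-1 cells; compounds (final up to 57.5 uM) added 1 h before LPS (250 ng/mL) and ATP (1.25 mM) stimulation; lower signal means less secretion.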
* = called active by the depositor; ? = inconclusive; · = no result shown; [ ] = remark or other dose. In the library only some 19% were active in any assay of this set; here they are far more common. Unless noted, the call rests on the fitted dose curve; in most records, active means well fitted curve in the direction sought with a large enough effect; inconclusive means small, poorly fitted or top-dose-only effect, or another doubt; inactive means no such curve, though single readings can be large; an effect the other way counts as inactive or inconclusive. Unless noted, on the % scale 0 is the no-effect control and ±100 the full control effect.

SMILES	HT1080NT lethal	HT1080 IDH1KD tx	TDP1 cell noCPT	TDP1 cell CPT	IL-1B inflam inh
COCCN1CCn2c(nc3cc(NC(=O)NC4CCCCC4)ccc32)C1	-3.3%	9.5%	16.4µM*	?	-24.1
O=C(Nc1cccc(Cl)c1)c1nc[nH]c1C(=O)Nc1ccccc1F	17.2%	12.0%	7.31µM*	4.11µM*	11.1
Cc1ccc(S(=O)(=O)c2nnn3c2nc(NCc2cccs2)c2sccc23)cc1	·	·	-25.6%	-4.3%	·
COc1ccc(CCNC(=O)CSc2nnc(-c3cccc(C)c3)o2)cc1OC	2.5%	-0.5%	-1.7%	-23.6%	-17.8
O=C(CCN1C(=O)CSc2ccccc21)Nc1ccc(OC(F)(F)F)cc1	5.3%	10.5%	?	?	?
CC(=O)N1CCCc2cc(S(=O)(=O)NCCC3=CCCCC3)ccc21	-9.1%	?	11.2µM*	10µM*	23.1
CCCCN(CC)CCCNC(=O)c1ccc(CS(=O)(=O)c2c(Cl)cccc2Cl)o1	-0.4%	-8.6%	27.1%	-13.1%	-77.8*
CCN(CC)S(=O)(=O)c1ccc(OC)c(NC(=O)/C=C/c2ccco2)c1	4.9%	7.1%	-21.4%	?	6.5
COc1ccc(CN(C)C(=O)C(Cc2ccccc2)NC(=O)c2ccccc2)cc1F (stereo not drawn)	-14.1%	-24.7%	13µM*	16.4µM*	-12.4
COc1ccc(-c2csc(NC(=O)C3CSC4(C)CCC(=O)N34)n2)cc1OC (stereo not drawn)	-13.3%	-20.6%	-4.4%	-7.3%	-12.9
CCOC(=O)c1c(C)cc(C)[nH]c1=O	21.3%	17.8%	-0.4%	-4.4%	10.8
COc1ccc(-c2csc(NC(=O)[C@H](C)N3C(=O)C4CC=CCC4C3=O)n2)cc1OC (stereo partly drawn)	-1.0%	1.8%	?	?	-4.1
CCCn1c(-c2ccc[nH]c2=O)nc2cc(C)c(C)cc21	-0.1%	-0.1%	-1.5%	19.3%	4.5
COc1ccc(Cn2c(C(=O)O)c(CNCc3ccc(OC)cc3OC)c3ccc(C)cc32)cc1	·	·	9.2µM*	14.6µM*	·
CC1(C)COC2(OC1)C(=O)Nc1ccccc12	0.9%	1.5%	-10.8%	1.7%	13.5
CCN1CCCC1CNC(=O)c1ccc2c(c1)NC(=O)/C(=C\c1ccccc1Cl)S2 (stereo not drawn)	-18.2%	-29.1%	?	?	?
CCCC(=O)N1c2ccccc2C(=C2SC(C(=O)OC)=C(C(=O)OC)S2)C(=S)C1(C)C	0.3%	5.4%	25.9µM*	14.6µM*	5.8
Cc1ccc(C2N(c3cccc(Cl)c3)C(=O)N3CCCN23)cc1 (stereo not drawn)	5.1%	1.0%	?	?	-9.4
N=c1oc2cc(O)ccc2cc1C(=O)Nc1ccc(Cl)cc1	-4.0%	?	8.2%	?	-88.7*
CCCCCOc1ccc(C(=O)NCC2(c3ccccc3)CCOCC2)cc1	-4.7%	?	?	?	-24.8
COc1ccc(Cl)cc1C(=O)NCc1nc(-c2cccc(C)c2)no1	·	·	-26.3%	?	·
O=C(CCc1cn(Cc2ccc(F)cc2)c2ccccc12)NCCc1ccc(Cl)cc1	·	·	18.4µM*	?	·
Clc1ccc(CN(Cc2ccccc2)C(c2cccs2)c2nnnn2C2CCCC2)cc1 (stereo not drawn)	-16.2%	-16.9%	14.6µM*	14.6µM*	-14.0
C=CCC[C@H](Cc1ccc(F)cc1)C(=O)OC[C@H](Cc1c[nH]c2ccccc12)NC(=O)[C@H](CC=C)CC(=O)N(CCO)Cc1ccccc1	?	?	25.9µM*	?	?
CCCCCCN1C[C@@H](n2cc(-c3ccc(F)cc3)nn2)[C@H](O)C[C@@H]1c1ccc(Cl)cc1	7.9%	7.4%	11.6µM*	11.6µM*	-18.5
SMILES	HT1080NT lethal	HT1080 IDH1KD tx	TDP1 cell noCPT	TDP1 cell CPT	IL-1B inflam inh
COc1ccc(-c2csc(C(NC(C)=O)c3ccc(F)c(F)c3)n2)cn1 (stereo not drawn)	8.1%	-9.0%	?	23.1µM*	-12.5
COc1ccc(CCNC(=O)C2CCN(C(=O)c3ccccc3C)CC2)cc1	12.1%	9.9%	18.4µM*	?	14.8
CCN(CC)C(=O)c1cc2c(=O)n3cccc(C)c3nc2n1C	19.6%	16.6%	?	-17.9%	-18.9
COC(=O)c1ccc(CNC(=O)c2cc(S(=O)(=O)NCc3ccccc3)ccc2C)cc1	-13.2%	-22.8%	?	?	24.5
COC(=O)Nc1ccc2ncn(C)c(=O)c2c1	11.6%	-4.8%	-13.6%	7.5%	3.3
Cc1ccc2nc(SCc3nnc(-c4cccs4)o3)[nH]c2c1	-3.8%	-10.5%	11.6µM*	?	2.9
O=C1C=C(c2n[nH]nc2-c2ccccc2)C[C@@H](c2ccc(F)cc2)C1	-0.4%	-3.0%	16.4µM*	?	-18.1
Cc1cc(NC(=O)Cn2cnc3sccc3c2=O)no1	1.7%	0.4%	-5.5%	4.7%	-1.7
Clc1ccc(-c2cn(-c3ccccc3)c3[n+]2CCS3)cc1	-11.9%	-11.4%	6.51µM*	?	-51.4*
COc1cnc(-c2ccccn2)[nH]c1=O	3.2%	19.7%	1.5%	22.8%	-2.5
Cc1cccc(NC(=O)CN2CCN(C(=O)c3ccc(OCc4cn5ccccc5n4)cc3)CC2)c1C	-8.4%[9.24 µM]	-1.9%	9.2µM*	18.4µM*	?
O=[N+]([O-])c1ccc2c(c1)C(=NO)c1cc(F)ccc1-2	7.4%	3.8%	11.6µM*	16.4µM*	?
Cc1csc(=O)n1CCC(=O)OCc1nnc(-c2ccc([N+](=O)[O-])cc2)o1	-0.8%[9.24 µM]	1.6%	-18.5%	-29.1%	6.6
O=C1c2oc3ccc(F)cc3c(=O)c2C(c2ccccc2)N1CC1CCCO1 (stereo not drawn)	12.4%	2.9%	-29.0%	-26.7%	-14.2
Cc1ccc(-c2noc(CN(C(=O)c3cccs3)C(C)C)n2)cc1	?	-4.5%	?	?	-78.0*
CCN(Cc1cc2cc(OC)ccc2[nH]c1=O)C(=O)Cc1ccc(OC)cc1	5.1%	3.1%	?	?	-5.8
COC(=O)c1ccc(NC(=O)CN2C(=O)c3cccc4cccc2c34)cc1	·	·	-20.8%	-16.6%	·
CN(C(=O)COC(=O)C1CCN(S(=O)(=O)c2cccs2)CC1)c1ccccc1	16.8%	11.4%	?	3.1%	0.5
COc1ccc(Oc2ccc(/C=C/C(=O)c3ccc(O)cc3)cc2[N+](=O)[O-])cc1	23.1µM*	?	14.6µM*	?	-100.3*
C=C1C[C@]23C[C@@]1(O)CC[C@H]2[C@@]12C=C[C@H](O)C(C)(C(=O)O1)[C@H]2[C@@H]3CC(=O)O	·	·	2.8%[9.04 µM]	17.3%[9.04 µM]	·
CCC1CCCCN1C(=S)NC(=O)c1cccc([N+](=O)[O-])c1 (stereo not drawn)	-21.5%	-19.8%	?	?	38.2
O=C(CSc1nc(-c2ccc(F)cc2)[nH]c1-c1ccc(F)cc1)Nc1ccc2c(c1)OCCO2	·	·	10.3µM*	10.3µM*	·
CCOc1cc2ccccc2cc1C(=O)OCC(=O)Nc1ccc(Br)cc1	·	·	-5.1%	-28.6%	·
